Read-out in assay [1]: Interleukin-1 alpha (IL1a), IL1A (gene 3552)
As to the kind of experiment: BSK_KF3CT_IL1a: BioMAP Diversity Plus: KF3CT Assay for Interleukin-1 alpha (IL1a) Biomarker Activity (AID 2283070). Particulars: primary human keratinocytes with fibroblasts; actives raise or lower the signal. Put shortly: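 Primary human keratinocyte plus foreskin fibroblast co-culture, dosed and measured at 24 h in 96-well plates. IL-1a level quantified by ELISA; bidirectional fit relative to DMSO.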

Read-out in assay [2]: TIMP metallopeptidase inhibitor 2 (TIMP2), TIMP2 (gene 7077)
In words: BSK_KF3CT_TIMP2: BioMAP Diversity Plus: KF3CT Assay for TIMP metallopeptidase inhibitor 2 (TIMP2) Biomarker Activity (AID 2283071). Particulars: primary human keratinocytes with fibroblasts; actives raise or lower the signal. In a few lines: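 Co-culture of human primary keratinocytes and foreskin fibroblasts, measured 24 h after chemical dosing. TIMP-2 quantified by ELISA and fitted in both directions relative to DMSO. Cytotoxicity checked in parallel cultures by SRB total-protein staining.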

Read-out in assay [3]: C-C motif chemokine 2 (Homo sapiens) (UniProt P13500)
In words: BSK_KF3CT_MCP1: BioMAP Diversity Plus: KF3CT Assay for Monocyte Chemoattractant Protein 1 (MCP1/CCL2) Biomarker Activity (AID 2283073). To be noted: primary human keratinocytes with fibroblasts; actives raise or lower the signal. Put shortly:
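Human keratinocyte plus foreskin fibroblast primary co-culture exposed to chemical for 24 h. MCP-1 levels measured by ELISA. Bidirectional curve fitting relative to DMSO negative control as baseline.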

Read-out in assay [4]: Matrix Metallopeptidase 9 (MMP9), MMP9 (gene 4318)
In words: BSK_KF3CT_MMP9: BioMAP Diversity Plus: KF3CT Assay for Matrix Metallopeptidase 9 (MMP9) Biomarker Activity (AID 2283074).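 As to AC50: MMP9 protein level quantified by ELISA in the co-culture.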 Particulars: primary human keratinocytes with fibroblasts; actives raise or lower the signal. Put shortly: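 Human keratinocyte and foreskin fibroblast co-culture exposed to chemicals for 24 h; MMP9 biomarker measured by ELISA, bidirectional fitting relative to DMSO; cytotoxicity tracked by SRB total protein staining in parallel cultures.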

Read-out in assay [5]: urokinase plasminogen activator (uPA), PLAU (gene 5328)
As to the kind of experiment: BSK_KF3CT_uPA: BioMAP Diversity Plus: KF3CT Assay for urokinase plasminogen activator (uPA) Biomarker Activity (AID 2283075). To be noted: primary human keratinocytes with fibroblasts; actives raise or lower the signal. Put shortly: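 Primary human keratinocyte/foreskin fibroblast co-culture exposed to chemical; uPA measured by ELISA at 24 h. Bidirectional fit versus DMSO, with parallel SRB total-protein staining for cytotoxicity.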

Read-out in assay [6]: CD40, CD40 (gene 958)
In words: BSK_LPS_CD40: BioMAP Diversity Plus: LPS Assay for CD40 Biomarker Activity (AID 2283076). Particulars: primary human HUVEC with PBMC; actives raise or lower the signal. In a few lines:
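Primary human umbilical vein endothelial cells co-cultured with peripheral blood mononuclear cells, LPS-stimulated, were dosed with chemical and read 24 h later. CD40 levels were measured by ELISA and fitted bidirectionally against DMSO as negative control and baseline.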

Read-out in assay [7]: E-selectin (Homo sapiens) (UniProt P16581)
In words: BSK_LPS_Eselectin: BioMAP Diversity Plus: LPS Assay for Eselectin Biomarker Activity (AID 2283077). To be noted: primary human HUVEC with PBMC; actives raise or lower the signal. Put shortly:
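Human umbilical vein endothelial cells co-cultured with peripheral blood mononuclear cells under LPS stimulation; E-selectin measured by ELISA 24 h after chemical dosing. Activity fitted bidirectionally against DMSO as negative control and baseline.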

Read-out in assay [8]: Interleukin-8 (IL8), CXCL8 (gene 3576)
In words: BSK_LPS_IL8: BioMAP Diversity Plus: LPS Assay for Interleukin-8 (IL8) Biomarker Activity (AID 2283078). Particulars: primary human HUVEC with PBMC; actives raise or lower the signal. In a few lines:
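Human umbilical vein endothelial cells co-cultured with PBMC were stimulated with LPS; IL-8 levels were measured by ELISA 24 h after chemical dosing. Activity was fitted bidirectionally against DMSO as negative control and baseline.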

Assay [9] is described as follows: BSK_LPS_SRB: Viability Assessment in the BioMAP Diversity Plus: LPS Assay (AID 2283079).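 Also: total protein by sulforhodamine B absorbance as a cytotoxicity measure; measured one day after compound addition; fitted in both directions against DMSO so loss or gain of signal counts.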 To be noted: primary human HUVEC with PBMC. In a few lines:
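Human umbilical vein endothelial cells co-cultured with PBMC (LPS system) were dosed for 24 h. Total protein was stained with 0.1% sulforhodamine B after 10% TCA fixation, read at 560 nm, and fitted bidirectionally against DMSO baseline.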

Read-out in assay [10]: Interleukin-1 alpha (IL1a), IL1A (gene 3552)
In words: BSK_LPS_IL1a: BioMAP Diversity Plus: LPS Assay for Interleukin-1 alpha (IL1a) Biomarker Activity (AID 2283080). Particulars: primary human HUVEC with PBMC; actives raise or lower the signal. In a few lines:
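Human umbilical vein endothelial cells co-cultured with peripheral blood mononuclear cells were LPS-stimulated and exposed to test chemicals for 24 h. IL-1 alpha was quantified by ELISA, with bidirectional curve fitting against DMSO as the negative control and baseline.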

Read-out in assay [11]: Monocyte Chemoattractant Protein-1 (MCP1), CCL2 (gene 6347)
In words: BSK_LPS_MCP1: BioMAP Diversity Plus: LPS Assay for Monocyte Chemoattractant Protein-1 (MCP1) Biomarker Activity (AID 2283081). To be noted: primary human HUVEC with PBMC; actives raise or lower the signal. In a few lines:
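HUVEC plus PBMC co-culture (human primary cells, LPS system) exposed to test chemical for 24 h; MCP-1 measured by ELISA. Bidirectional curve fitting against DMSO baseline; parallel SRB total-protein staining flags overt cytotoxicity.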

A short description of assay [12]: BSK_LPS_PGE2: BioMAP Diversity Plus: LPS Assay for Prostaglandin E2 (PGE2) Biomarker Activity (AID 2283082). To be noted: primary human HUVEC with PBMC; actives raise or lower the signal. Put shortly: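 HUVEC plus human PBMC co-culture stimulated with LPS; secreted PGE2 quantified by ELISA 24 h after chemical dosing. Activity fitted bidirectionally against DMSO baseline; parallel SRB staining (0.1% SRB after 10% TCA fixation, 560 nm) flags overt cytotoxicity.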

Read-out in assay [13]: Tissue Factor, F3 (gene 2152)
In words: BSK_LPS_TissueFactor: BioMAP Diversity Plus: LPS Assay for Tissue Factor Biomarker Activity (AID 2283084). To be noted: primary human HUVEC with PBMC; actives raise or lower the signal. Put shortly: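 Human umbilical vein endothelial cells co-cultured with peripheral blood mononuclear cells were dosed and stimulated with LPS. Cell-surface CD142 was quantified by ELISA at 24 h. Activity was fitted bidirectionally against DMSO baseline.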

Read-out in assay [14]: Tumor necrosis factor (Homo sapiens) (UniProt P01375)
As to the kind of experiment: BSK_LPS_TNFa: BioMAP Diversity Plus: LPS Assay for Tumour Necrosis Factor alpha (TNFa) Biomarker Activity (AID 2283085). Particulars: primary human HUVEC with PBMC; actives raise or lower the signal. Put shortly: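 Human umbilical vein endothelial cells co-cultured with PBMC and stimulated with LPS. TNFa was measured by ELISA 24 h after chemical dosing, fitted bidirectionally relative to DMSO.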

Read-out in assay [15]: Vascular cell adhesion molecule 1 (VCAM1), VCAM1 (gene 7412)
As to the kind of experiment: BSK_LPS_VCAM1: BioMAP Diversity Plus: LPS Assay for Vascular cell adhesion molecule 1 (VCAM1) Biomarker Activity (AID 2283086). To be noted: primary human HUVEC with PBMC; actives raise or lower the signal. In a few lines: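 Human umbilical vein endothelial cells co-cultured with PBMC and stimulated with LPS; VCAM-1 measured by ELISA 24 h after dosing. Bidirectional curve fitting against DMSO baseline; cytotoxicity tracked in parallel by SRB total-protein staining.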

Read-out in the next assay: CD38, CD38 (gene 952)
In words: BSK_SAg_CD38: BioMAP Diversity Plus: SAg Assay for CD38 Biomarker Activity (AID 2283087). To be noted: primary human HUVEC with PBMC; actives raise or lower the signal. In a few lines: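 Human HUVEC plus PBMC co-culture stimulated with superantigen; CD38 measured by ELISA 24 h after chemical dosing. Fluorescence read-out, bidirectional fit against DMSO; cytotoxicity tracked in parallel by SRB and Alamar Blue.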

Read-out in assay [16]: CD40, CD40 (gene 958)
As to the kind of experiment: BSK_SAg_CD40: BioMAP Diversity Plus: SAg Assay for CD40 Biomarker Activity (AID 2283088). Particulars: primary human HUVEC with PBMC; actives raise or lower the signal. Put shortly:
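Human umbilical vein endothelial cells co-cultured with PBMC; CD40 levels measured by ELISA with fluorescence read-out 24 h after chemical dosing. Gain or loss of signal fitted bidirectionally against DMSO baseline.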

Read-out in the next assay: CD69, CD69 (gene 969)
In words: BSK_SAg_CD69: BioMAP Diversity Plus: SAg Assay for CD69 Biomarker Activity (AID 2283089). To be noted: primary human HUVEC with PBMC; actives raise or lower the signal. Put shortly:
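Values derive from bidirectional fitting relative to DMSO vehicle. Cells: umbilical vein endothelium plus peripheral blood mononuclear cells, treated 24 h before fluorescent ELISA for CD69.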

Read-out in assay [17]: Transforming growth factor beta 1 (TGFb1), TGFB1 (gene 7040)
In words: BSK_KF3CT_TGFb1: BioMAP Diversity Plus: KF3CT Assay for Transforming growth factor beta 1 (TGFb1) Biomarker Activity (AID 2283072). Particulars: primary human keratinocytes with fibroblasts; actives raise or lower the signal. In a few lines: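 Human keratinocyte/foreskin fibroblast co-culture; TGF-b1 measured by ELISA 24 h after dosing, fitted bidirectionally versus DMSO. Cytotoxicity checked in parallel cultures by total protein (SRB staining, 560 nm).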

Read-out in assay [18]: Macrophage colony-stimulating factor (MCSF), CSF1 (gene 1435)
As to the kind of experiment: BSK_LPS_MCSF: BioMAP Diversity Plus: LPS Assay for Macrophage colony-stimulating factor (MCSF) Biomarker Activity (AID 2283083). Particulars: primary human HUVEC with PBMC; actives raise or lower the signal. Put shortly: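 Human umbilical vein endothelial cells co-cultured with peripheral blood mononuclear cells were exposed to compound for 24 h. M-CSF levels were measured by ELISA, and bidirectional curve fitting used DMSO as the negative control and baseline.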

A structure can be active in one record and inactive in another. Calls of active or inactive are those of the source. The calls were made as follows: active = hit-call score of the fitted dose curve at least 0.9, where 1 is the maximum; inactive = score below 0.9.

Sequence of E-selectin (Homo sapiens) (P16581 whole entry, looked up): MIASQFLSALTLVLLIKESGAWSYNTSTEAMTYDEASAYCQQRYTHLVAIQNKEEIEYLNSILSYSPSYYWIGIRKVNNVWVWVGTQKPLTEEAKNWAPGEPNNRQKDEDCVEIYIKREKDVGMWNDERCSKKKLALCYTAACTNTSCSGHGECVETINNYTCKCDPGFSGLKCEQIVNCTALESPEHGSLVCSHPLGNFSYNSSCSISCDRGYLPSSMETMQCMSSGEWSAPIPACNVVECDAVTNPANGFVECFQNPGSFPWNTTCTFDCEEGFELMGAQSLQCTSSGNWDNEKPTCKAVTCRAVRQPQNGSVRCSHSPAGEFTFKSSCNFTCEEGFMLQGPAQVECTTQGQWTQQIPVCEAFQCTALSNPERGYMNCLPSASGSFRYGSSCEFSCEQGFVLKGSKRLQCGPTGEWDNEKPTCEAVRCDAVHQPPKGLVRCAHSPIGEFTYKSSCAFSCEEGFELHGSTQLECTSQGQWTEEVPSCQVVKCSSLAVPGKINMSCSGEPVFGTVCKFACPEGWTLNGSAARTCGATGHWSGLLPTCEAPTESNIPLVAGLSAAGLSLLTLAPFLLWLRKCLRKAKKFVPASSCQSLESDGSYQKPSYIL
Sequence of Tumor necrosis factor (Homo sapiens) (P01375 whole entry, looked up): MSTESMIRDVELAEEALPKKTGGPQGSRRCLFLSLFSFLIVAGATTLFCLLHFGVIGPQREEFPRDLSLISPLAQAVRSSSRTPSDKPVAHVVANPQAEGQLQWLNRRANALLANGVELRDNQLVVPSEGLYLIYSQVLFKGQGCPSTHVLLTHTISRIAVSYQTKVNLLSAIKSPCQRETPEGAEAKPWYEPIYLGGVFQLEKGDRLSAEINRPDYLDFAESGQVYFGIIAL

In the case of `O=C(O)C(F)(F)C(F)(F)C(F)F`, the outcome in assay [1] was “inactive”; in assay [2] it was “inactive”; in [3] it was “inactive”; in assay [4], “inactive”; in [5], “inactive”; with CD40, CD40 (gene 958) [6], “inactive”. For the same molecule, the outcome in assay [7], in assay [8], in [9], in [10], in [11] and in assay [12] was inactive. Besides, the outcome was “inactive” in assay [13]; “inactive” in assay [14]; “inactive” in assay [15]; “inactive” with CD38, CD38 (gene 952); “inactive” in the assay with CD40, CD40 (gene 958) [16]; “inactive” in the assay with CD69, CD69 (gene 969).

With `CS(C)(=O)=O`, the outcome in assay [1], in assay [2], in assay [17], in assay [3], in assay [4] and in [5] was inactive. In addition, the outcome was “inactive” with CD40, CD40 (gene 958) [6]; “inactive” in assay [7]; “inactive” in assay [8]; “inactive” in assay [9]; “inactive” in assay [10]; “inactive” in [11]. The outcome was “inactive” in assay [12]; “inactive” in assay [13]; “inactive” in assay [14]; “inactive” in assay [15]; “inactive” with CD38, CD38 (gene 952); “inactive” with CD40, CD40 (gene 958) [16]. The outcome with CD69, CD69 (gene 969) was inactive.

As usually defined, the AC50 is the concentration giving half of the maximal activity seen. As for `FC(F)(F)C(F)(F)C(F)(F)C(F)(F)C(F)(F)C(F)(F)C(F)(F)I`, the outcome was “inactive” in assay [1]; “inactive” in [2]; “inactive” in assay [3]; “inactive” in assay [4]; “inactive” in [5]; “inactive” with CD40, CD40 (gene 958) [6]. The outcome in assay [7], in assay [8], in [9], in assay [10], in assay [11] and in [12] was inactive. Besides, the outcome in assay [18] is “inactive”; in assay [13], “inactive”; in assay [14] it was “inactive”; in [15] it was “inactive”; in the assay with CD38, CD38 (gene 952), “inactive”; with CD40, CD40 (gene 958) [16] it was “inactive”. In addition, in the assay with CD69, CD69 (gene 969), the outcome was inactive. Besides, the AC50 in assay [4] is 244 nM (active).

Values taken from PubChem BioAssay (EPA / NIEHS).
